# Screening data as filed in PubChem.
# Hsp90 Hop PPI – qHTS Assay for Disrupters of an Hsp90 Co-Chaperone Interaction. Hsp90 C-terminal peptide / TPR2A (Hop) interaction, human. AlphaScreen TPR2A-His6 binding biotin-Hsp90 C-terminal peptide. AID 595, 2007. 0.44% of 71,000 active. Potency, µM (series often up to 57 µM), for inactives: top-dose activity change, negative = inhibition; active means well fitted curve in either direction with a large enough effect; inconclusive means small, poorly fitted or top-dose-only effect, or another doubt; further: potency means the concentration at half of the fitted maximal effect; on the % scale 0 is the no-effect control and ±100 the full control effect
# TsaE inh – qHTS Assay for Inhibitors of YjeE; tRNA threonylcarbamoyladenosine biosynthesis protein TsaE (Escherichia coli (strain …; purified YjeE enzyme, qHTS inhibition assay; Potency, µM; 0.05% of 71,000 active; AID 605, 2007
#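 Purified YjeE (10 uM) with BODIPY Texas Red-labeled ADP probe (2 uM); compounds pin-transferred, 15 min at room temperature. Binding inhibition read as decreased fluorescence polarization; ADP titration as control.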
# Tau filament bind – qHTS Assay for Tau Filament Binding. Microtubule-associated protein tau (Homo sapiens), P10636. recombinant tau filaments, thioflavin S fluorescence, 15 h; filaments grown with octadecylsulfate alongside compound. Potency, µM (top dose mostly 57.1 µM), without a hit: at the highest dose activity change, negative = inhibition. 2% of 71,000 active. AID 596, 2007;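 further: potency means the concentration at half of the fitted maximal effect; on the % scale 0 is the no-effect control and ±100 the full control effect; actives lower thioflavin S fluorescence by blocking filaments or displacing dye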
# Target sequence (P10636 whole entry, looked up): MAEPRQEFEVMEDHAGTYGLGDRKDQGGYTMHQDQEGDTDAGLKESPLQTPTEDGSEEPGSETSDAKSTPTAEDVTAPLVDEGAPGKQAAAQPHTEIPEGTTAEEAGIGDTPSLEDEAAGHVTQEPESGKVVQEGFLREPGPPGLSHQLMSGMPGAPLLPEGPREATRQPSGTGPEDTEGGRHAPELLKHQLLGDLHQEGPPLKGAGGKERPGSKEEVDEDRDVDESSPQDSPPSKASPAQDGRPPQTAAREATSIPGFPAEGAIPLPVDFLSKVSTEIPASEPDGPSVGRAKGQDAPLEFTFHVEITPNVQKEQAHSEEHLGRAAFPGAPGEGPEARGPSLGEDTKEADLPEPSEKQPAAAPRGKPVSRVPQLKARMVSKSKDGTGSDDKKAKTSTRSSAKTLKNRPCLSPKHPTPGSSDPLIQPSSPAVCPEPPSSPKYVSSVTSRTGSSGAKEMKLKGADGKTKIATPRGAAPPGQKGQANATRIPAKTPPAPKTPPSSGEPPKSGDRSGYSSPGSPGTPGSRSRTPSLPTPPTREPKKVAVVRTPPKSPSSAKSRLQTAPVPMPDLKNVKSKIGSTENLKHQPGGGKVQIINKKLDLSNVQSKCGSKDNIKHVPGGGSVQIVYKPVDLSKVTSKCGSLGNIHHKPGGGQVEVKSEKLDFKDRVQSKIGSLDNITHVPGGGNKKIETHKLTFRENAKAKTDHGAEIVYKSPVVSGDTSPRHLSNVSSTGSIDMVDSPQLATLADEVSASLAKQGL
#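 Quantitative HTS: thioflavine S signal from ODS-induced tau filaments, excited at 450 nm, emission 510 nm. Conditions: 1 uM tau, 30 uM ODS, 15 h at 37 C, pH 7.4.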
# Pol III holo inh – qHTS Assay for Inhibitors of DNA Polymerase III Holoenzyme System; reconstituted DNA polymerase III holoenzyme replication, biochemical; Potency, µM (series often up to 57.1 µM), for inactives: at the highest dose activity change, negative = inhibition; 0.25% of 71,000 active; AID 603, 2007; further: potency means the concentration at half of the fitted maximal effect; on the % scale 0 is the no-effect control and ±100 the full control effect
#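 Reconstituted *E. coli* holoenzyme (0.35 nM Pol III, 1 nM beta, 154 nM SSB, 2 nM primase) was preincubated with compound for 15 min at RT. Synthesis on 1.4 nM ssM13Gori ran 35 min, then was stopped with PicoGreen/EDTA and read as dsDNA fluorescence.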
# ALOX15 inhib – qHTS Assay for Inhibitors of 15-hLO (15-human lipoxygenase); Polyunsaturated fatty acid lipoxygenase ALOX15 (Homo sapiens), P16050; 1.4% of 74,000 active; Potency, µM (titrated, usually from 57.1 µM), for inactives: at the highest dose activity change, negative = inhibition, most hits filed as inhibitors; purified 15hLO-1, xylenol orange hydroperoxide absorbance; further: potency means the concentration at half of the fitted maximal effect; on the % scale 0 is the no-effect control and ±100 the full control effect; nearly all actives have a fitted effect of over 55% in size
#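 40 nM 15hLO-1 + cpd, 15 min RT; start w/ 50 uM AA (final), 6 min RT; stop/detect w/ 200 uM XO + 300 uM Fe(II) in 50 mM H2SO4, 30 min; A573/A405. Buffer 25 mM Hepes pH 7.5, 0.01% Triton X-100. No-enzyme wells as negative control.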
# An asterisk follows results filed as active; i = inactive; ? = inconclusive; nt = no result shown; [ ] = another dose, or the depositor's remark. This is a sample that favours compounds with a hit; in the whole collection about 3.3% have one here. Unless noted, the call rests on the fitted dose curve; in most records, active means well fitted curve in the direction sought with a large enough effect; inconclusive means small, poorly fitted or top-dose-only effect, or another doubt; inactive means no such curve, though single readings can be large; an effect the other way counts as inactive or inconclusive.
SMILES,Hsp90 Hop PPI,TsaE inh,Tau filament bind,Pol III holo inh,ALOX15 inhib
c1ccc2c(c1)OCC(c1nnc3sc(-c4cnccn4)nn13)O2 (stereo not drawn),-5%,i,25µM*,-5%,?
CN(C)c1ncc2nc(-c3ccc(Cl)cc3)c(=O)n(Cc3cccs3)c2n1,?,i,140%,2%,-3%
COC(=O)CSc1nc2c(c(-c3ccco3)c1C#N)CCCC2,-10%,i,16µM*,0%,10µM*
NC1=CC(=O)c2cccc3cccc1c23,-18%,i,62%,-6%,5µM*
COc1c2c(nc3ccccc13)O[C@@H]([C@@](C)(O)CO)C2,2%,i,-5%,-4%,-3%
CCn1c(C(=O)NCCCc2ccccc2)cc2sccc21,nt,nt,nt,nt,20µM*
COc1ccc(N2CSC3=C(C#N)C(c4cc(OC)ccc4OC)CC(=O)N3C2)c(OC)c1 (stereo not drawn),?,i,25µM*,-8%,?
CCN(CC)c1ccc(N)cc1,?,i,13µM*,-4%,-19%
CCOC(=O)CSc1nc2c(c(-c3ccc(C)o3)c1C#N)CCCC2,21%,i,56%,0%,?
C[C@@H]1O[C@@H](O)[C@@H](O)[C@H](O)[C@H]1O,-2%[11 µM],i,8%[11.4 µM],1%[11.4 µM],-1%[11.4 µM]
O=C1c2ccccc2NC(c2ccco2)N1O (stereo not drawn),-5%,i,-22%,-4%,-8%
c1coc(-c2nc3ccccc3nc2-c2ccco2)c1,-8%,i,13µM*,25µM*,25µM*
O=C(CN1C(=O)CCC1=O)Nc1nc(-c2ccc(Cl)s2)cs1,-5%,i,0%,2%,-7%
COc1ccc(NC(=O)c2[nH]c(C)c(C(C)=O)c2C)cc1Cl,-6%,i,43%,-4%,32µM*
CC(=O)OC[C@@H]1O[C@H](C/C=N\OC[C@@H](O)COCc2ccco2)C=C[C@@H]1OC(C)=O,nt,nt,nt,nt,12%[11.4 µM]
O=C1c2ccccc2C(=O)c2c(Nc3cc4c5c(ccc6c7ccc8c9c(cc(Nc%10cccc%11c%10C(=O)c%10ccccc%10C%11=O)c(c3c56)c97)-c3ccccc3C8=O)C(=O)c3ccccc3-4)cccc21,?,i,3.2µM*,-9%[11.4 µM],-9%[11.4 µM]
Cc1cc2nc3[nH]c4c(Cl)cc(Cl)cc4c3nc2cc1C,0%[11 µM],i,-6%[11.4 µM],-13%[11.4 µM],-7%[11.4 µM]
COc1ccc(-n2c(N)c(C(=O)NCC3CCCO3)c3nc4ccccc4nc32)c(OC)c1 (stereo not drawn),?,i,25µM*,-5%,?
COC(=O)[C@@H]1C(O)[C@@H](C(=O)OC)[C@H](C)N(C)[C@@H]1C (stereo partly drawn),0%[11 µM],i,9%[11.4 µM],-4%[11.4 µM],1%[11.4 µM]
COc1ccc(S(=O)(=O)c2c(N)n(Cc3ccco3)c3nc4ccccc4nc23)cc1,10%,i,-20%,7%,20µM*
Nc1c(N2CCOCC2)cc(Cl)c2nonc12,-9%,i,?,1%,0%
CC1=C/C(=C\c2ccc3c(c2)OCO3)C(=O)S1,-13%,i,25µM*,-6%,?
CNCC[C@H](Oc1ccccc1C)c1ccccc1,1%,i,-10%,-7%,?
Cc1cc(NC(c2cccnc2)c2ccc3cccnc3c2O)no1 (stereo not drawn),4µM*,i,-1%,1%,112%
CCc1cc2c(nc1CC)CCN(CC/C(C)=N/OC[C@@H](O)[C@@H]1O[C@@H]3OC(C)(C)O[C@@H]3[C@H]1O)C2,nt,nt,nt,nt,-12%[11.4 µM]
SMILES,Hsp90 Hop PPI,TsaE inh,Tau filament bind,Pol III holo inh,ALOX15 inhib
COc1ccc(N2CSC3=C(C#N)C(c4ccc(OC)c(OC)c4)CC(=O)N3C2)c(OC)c1 (stereo not drawn),-19%,i,20µM*,-16%,4µM*
CCOc1ccc(N2Cc3ccccc3C2)cc1,-16%,i,16µM*,-2%,-9%
OC[C@@H]1O[C@@H](n2cnc3c(NCc4ccco4)ncnc32)[C@H](O)[C@H]1O,-5%,i,12%,-6%,nt
Nc1ccc(N2CCCCC2)cc1N1CCCCC1,?,i,7.9µM*,-8%,?
CCCn1c(-c2ccc(F)cc2)nc2c(NCCCCN(C)C)nc(C)nc21,2%,i,9%,-2%,5%
O=C1C2C3C=CC(C3)C2C(=O)N1c1ccccc1 (stereo not drawn),-1%,i,1%,-1%,-8%
CCOC(=O)c1sc2nc(-c3ccco3)c3c(c2c1N)CC(C)(C)OC3,-2%,i,13µM*,-9%,16µM*
CCOC(=O)c1sc(=S)n(-c2cc(F)ccc2F)c1N,-9%,i,-2%,2%,?
C=C(C)C1CCC(C)=C1COC(=O)Nc1ccccc1 (stereo not drawn),nt,nt,nt,nt,6.3µM*
O=C(Nc1nc(-c2ccncc2)cs1)c1ccco1,-6%,i,13µM*,-6%,-12%
Ic1ccc2c(c1)N(c1ccccc1)c1cc(Nc3ccc4nc5ccc(I)cc5[n+](-c5ccccc5)c4c3)ccc1N2,-8%[11 µM],?,4µM*,-8%[11.4 µM],-24%[11.4 µM]
O=C(O)c1ccc(Cl)c(S(=O)(=O)Nc2ccccc2)c1,nt,nt,nt,nt,-4%
CC(=O)[C@@]1(O)Cc2c(O)c3c(c(O)c2[C@H](O[C@H]2C[C@H](N)[C@H](O)[C@H](C)O2)C1)C(=O)c1ccccc1C3=O,?,50µM*,1.6µM*,4µM*,?
COc1ccc(Cn2c(C)nc3c(c2=O)c2nc4ccccc4nc2n3Cc2ccco2)cc1,-7%,i,2.5µM*,?,-23%
CN1CCN(C2=C(Cl)C(=O)N(C3CCCCC3)C2=O)CC1,-5%,i,16µM*,-2%,-14%
Oc1cccc2ccc(SSc3ccc4cccc(O)c4n3)nc12,-4%[11 µM],i,-20%[11.4 µM],-11%[11.4 µM],-26%[11.4 µM]
O=C(O)[C@@H]1CCCN1,-2%[11 µM],i,10%[11.4 µM],-1%[11.4 µM],-2%[11.4 µM]
CCN(CC)C(=O)c1cc2sc3ccccc3c2s1,21%,i,71%,-12%,25µM*
C[C@H](C(=O)c1ccccc1)[C@@H](c1ccccc1)N1CCOCC1,-3%[11 µM],i,2%[11.4 µM],-8%[11.4 µM],0%[11.4 µM]
Oc1ccccc1C1=Nc2nc3ccccc3n2C(c2ccccc2)C1 (stereo not drawn),-21%,i,7.9µM*,11%,-18%
CCOc1ccccc1N1CSC2=C(C#N)C(c3c(OC)ccc4ccccc34)CC(=O)N2C1 (stereo not drawn),-4%[2.3 µM],i,25µM*,-8%,?
